# Test results published in PubChem BioAssay (NCATS).
# Several values for one entry are separate records, joined by “and”; a condition that tells them apart may be missing. Equal values may be shown once. Records with an inconclusive call do not appear. Activity calls are given as the source filed them. Unless noted, how the calls were made is not given here. Non-standard residues stand in square brackets, D forms with d. Residues, ends and D or L forms follow the SMILES beside them. *: point of attachment. Sta = CC(C)C[C@H](N)[C@@H](O)CC(=O)O; Isovaleryl = CC(C)CC(=O)*
# Legend:
# [1] = qHTS Assay for Identifying Gametocytocidal Compounds (AID 743244; active means well fitted curve in the direction sought with a large enough effect; an effect the other way counts as inactive or inconclusive; further: potency means the concentration at half of the fitted maximal effect;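 on max response: on the % scale 0 is the no-effect control and ±100 the full control effect; actives lower the fluorescent signal which means gametocytes are killed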); conditions: P. falciparum 3D7 stage III-V gametocytes, alamarBlue, 72 h; max response: stronger effect = lower value
# Procedure, shortened: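 Using 20,000 stage III–V 3D7 gametocytes per well, compounds were incubated 72 h under 37 °C/5% CO2. Viability was then assessed by 24 h alamarBlue reduction, measured fluorometrically at 525/598 nm.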
# [2] = qHTS profiling of the MIPE4 collection as inhibitors of Plasmodium falciparum (3D7) proliferation (AID 743344);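 further: scaled between DMSO vehicle wells and 0.29 µM artemisinin as full inhibition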; conditions: P. falciparum 3D7 in erythrocytes, SYBR Green DNA fluorescence, 72 h; at 28.5 µM (top of the series) unless noted
# Procedure, shortened: (§1)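 Parasite DNA was quantified by SYBR Green I fluorescence (ex 485, em 535 nm) after overnight lysis in saponin/Triton buffer at room temperature. Cultures at 0.3% parasitemia and 2.5% hematocrit were first exposed to compound for 72 h at 37 C; signals were normalised to artemisinin (0.29 uM) and vehicle wells.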
# [3] = qHTS profiling for inhibitors of Plasmodium falciparum (3D7) proliferation (AID 743322);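 further: infected erythrocytes exposed to compound for 72 h before lysis; 100% = DMSO vehicle wells and 0% = 0.29 µM artemisinin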; conditions: P. falciparum 3D7 proliferation; at 28.7 µM (top of the series) unless noted
# Procedure, shortened: as §1
# [4] = qHTS profiling for inhibitors of Plasmodium falciparum (DD2) proliferation (AID 743323); conditions: lower = more inhibition; at 28.7 µM (top of the series) unless noted
# Procedure, shortened: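 Parasite DNA quantified by SYBR Green fluorescence (ex 485, em 535 nm) after saponin/Triton lysis and overnight dark incubation. Cultures: 0.3% parasitemia, 2.5% hematocrit, 72 h, 37 C; data scaled between DMSO and 0.29 uM artemisinin.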
# [5] = qHTS profiling for inhibitors of Plasmodium falciparum (HB3) proliferation (AID 743324; active means well fitted curve in the direction sought with a large enough effect; an effect the other way counts as inactive or inconclusive;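 further: 100% = DMSO vehicle wells and 0% = artemisinin-treated control wells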); conditions: Plasmodium falciparum HB3 blood-stage proliferation; at 28.7 µM (top of the series) unless noted
# Procedure, shortened: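 SYBR Green fluorescence (485 ex/535 em) of lysed cultures, incubated overnight at room temperature in the dark, quantifies parasite DNA. Infected erythrocytes at 0.3% parasitemia and 2.5% hematocrit were exposed 72 h; values normalized to DMSO and 0.29 uM artemisinin controls.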
smiles,measurement,setting,value
Cc1nc2n(c(=O)c1CCN1CCC(c3noc4cc(F)ccc34)CC1)CCCC2,max response,[1],9.32% (inactive)
CC(C)(S)[C@@H](N)C(=O)O,max response,[1],21.3% (inactive)
same,"parasite growth, % of DMSO control",[2],106%
CC1(C)CCC(C)(C)c2cc(NC(=O)c3ccc(C(=O)O)cc3)ccc21,max response,[1],7.33% (inactive)
same,"parasite growth, % of DMSO control",[2],23.1%
NC(=O)Cc1cccc(C(=O)c2ccccc2)c1N,max response,[1],5.12% (inactive)
O=C(O)c1cn(-c2ccc(F)cc2)c2cc(N3CCNCC3)c(F)cc2c1=O,max response,[1],2.27% (inactive)
same,"parasite growth, % of DMSO control",[2],92.9%
CN(C)C(=O)COC(=O)Cc1ccc(OC(=O)c2ccc(N=C(N)N)cc2)cc1,max response,[1],10.2% (inactive)
same,"parasite growth, % of DMSO control",[2],75%
C=CCc1cc(OC)c(O)c(C(=O)NCCO)c1,max response,[1],-5.25% (inactive)
CN(C)c1ccc(O)c2c1C[C@H]1C[C@H]3[C@H](N(C)C)C(=O)C(C(N)=O)=C(O)[C@@]3(O)C(=O)C1=C2O,max response,[1],-5.16% (inactive) and -5.04% (inactive)
same,"parasite growth, % of DMSO control",[2],6.29%
Cc1cccc(CN2CCN(C(c3ccccc3)c3ccc(Cl)cc3)CC2)c1 (stereo unspecified),max response,[1],0.914% (inactive)
same,"parasite growth, % of DMSO control",[2],6.23%
CN1CCC(=C2c3ccccc3CCc3sccc32)CC1,"parasite growth, % of DMSO control",[2],8.53%
CCOC(=O)c1c(C)n(C)c2ccc(O)cc12,max response,[1],2.91% (inactive)
same,"parasite growth, % of DMSO control",[2],93.9%
Cc1ncc([N+](=O)[O-])n1CC(C)O (stereo unspecified),max response,[1],9.98% (inactive)
same,"parasite growth, % of DMSO control",[2],94.7%
COc1cc(C(C)=O)ccc1OCCCN1CCC(c2noc3cc(F)ccc23)CC1,max response,[1],6.32% (inactive)
same,"parasite growth, % of DMSO control",[2],29.6%
C[C@]12CCC(=O)C=C1CC[C@@H]1[C@H]2[C@@H](O)C[C@@]2(C)[C@H]1CC[C@]2(O)C(=O)CO,"parasite growth, % of DMSO control",[2],76.9%
O=C1CCc2ccc(OCCCCN3CCN(c4cccc(Cl)c4Cl)CC3)cc2N1,max response,[1],0.257% (inactive)
same,"parasite growth, % of DMSO control",[2],29.7%
C=C(c1ccc(C(=O)O)cc1)c1cc2c(cc1C)C(C)(C)CCC2(C)C,max response,[1],3.99% (inactive)
same,"parasite growth, % of DMSO control",[2],70%
COC(=O)C1=C(C)NC(C)=C(C(=O)OC(C)C)C1c1cccc2nonc12 (stereo unspecified),max response,[1],3.5% (inactive)
same,"parasite growth, % of DMSO control",[2],51.5%
Oc1ccc(OCc2ccccc2)cc1,max response,[1],3.93% (inactive)
same,"parasite growth, % of DMSO control",[2],89.5%
CCCCN(CCCC)CCC(O)c1cc2c(Cl)cc(Cl)cc2c2cc(C(F)(F)F)ccc12 (stereo unspecified),remaining parasite growth % (stronger effect = lower value),[3],-0.286% [at 9.63 µM]
same,"activity, percent of control",[4],0.468% [at 9.63 µM]
same,"remaining proliferation (% of control), lower = more inhibition",[5],0.576% [at 9.63 µM]
CNC[C@@H](O)[C@@H](O)[C@H](O)[C@H](O)CO,"parasite growth, % of DMSO control",[2],65.8%
CCCCCCCCOc1ccccc1C(=O)Nc1ccc(C(=O)OCC[N+](C)(CC)CC)cc1,"parasite growth, % of DMSO control",[2],9.2%
CC(C)CC(=O)N[C@H](C(=O)N[C@H](C(=O)N[C@@H](CC(C)C)[C@@H](O)CC(=O)N[C@@H](C)C(=O)N[C@@H](CC(C)C)[C@@H](O)CC(=O)O)C(C)C)C(C)C (Isovaleryl-VV[Sta]A[Sta]-OH),"parasite growth, % of DMSO control",[2],59.4%
COC1=C(OC)C(=O)C(CCCCCCCCCCO)=C(C)C1=O,max response,[1],-5.2% (inactive)
same,"parasite growth, % of DMSO control",[2],61.7%
Cc1cc2cc3c(C)cc(=O)oc3c(C)c2o1,max response,[1],13.8% (inactive)
same,"parasite growth, % of DMSO control",[2],93%
COCCCN1CCC(NC(=O)c2cc(Cl)c(N)c3c2OCC3)CC1,"parasite growth, % of DMSO control",[2],28.3%
CC(C)c1nc(CN(C)C(=O)N[C@H](C(=O)N[C@@H](Cc2ccccc2)C[C@H](O)[C@H](Cc2ccccc2)NC(=O)OCc2cncs2)C(C)C)cs1,max response,[1],-4.83% (inactive)
same,"parasite growth, % of DMSO control",[2],20.4%
O=C(O)c1cc(=O)c2c(OCC(O)COc3cccc4oc(C(=O)O)cc(=O)c34)cccc2o1,max response,[1],10.5% (inactive)
same,"parasite growth, % of DMSO control",[2],85.2%
CC(C)Oc1ccc2c(=O)c(-c3ccccc3)coc2c1,max response,[1],-8.04% (inactive) and -1.57% (inactive)
same,"parasite growth, % of DMSO control",[2],75.9%
Cc1cc(=O)oc2cc(O)ccc12,max response,[1],14.2% (inactive)
same,"parasite growth, % of DMSO control",[2],85.5%
O=P(O)(O)C(O)(Cn1ccnc1)P(=O)(O)O,max response,[1],13.2% (inactive)
same,"parasite growth, % of DMSO control",[2],103% [at 9.64 µM]
Cc1cc(C2CCCCC2)n(O)c(=O)c1,remaining parasite growth % (stronger effect = lower value),[3],-0.4%
same,"activity, percent of control",[4],0.27%
same,"remaining proliferation (% of control), lower = more inhibition",[5],-0.0898%
Cc1c(C(=O)NN2CCCCC2)nn(-c2ccc(Cl)cc2Cl)c1-c1ccc(Cl)cc1,max response,[1],2.34% (inactive)
same,"parasite growth, % of DMSO control",[2],6.76%
O=C(NC(Cc1cc(=O)[nH]c2ccccc12)C(=O)O)c1ccc(Cl)cc1 (stereo unspecified),max response,[1],22.1% (inactive)
same,"parasite growth, % of DMSO control",[2],88.9%
Clc1ccc(C(Cn2ccnc2)OCc2ccc(Sc3ccccc3)cc2)c(Cl)c1 (stereo unspecified),"parasite growth, % of DMSO control",[2],5.64%
N=C(N)c1ccc2cc(OC(=O)c3ccc(N=C(N)N)cc3)ccc2c1,max response,[1],6.62% (inactive)
same,"parasite growth, % of DMSO control",[2],6.93%
COC(=O)C1=C(C)NC(C)=C(C(=O)OCCCN2CCC(c3ccccc3)(c3ccccc3)CC2)C1c1cccc([N+](=O)[O-])c1 (stereo unspecified),Potency,[1],10 µM (active)
same,"parasite growth, % of DMSO control",[2],114%
C[Se]CCC(N)C(=O)O (stereo unspecified),max response,[1],-7.98% (inactive)
same,"parasite growth, % of DMSO control",[2],99.6% [at 57.5 µM]
CCC[C@@H]1C[C@@H](C(=O)N[C@@H]([C@H]2O[C@H](SC)[C@H](O)[C@@H](O)[C@H]2O)[C@@H](C)O)N(C)C1,max response,[1],-9.02% (inactive)
same,"parasite growth, % of DMSO control",[2],28.5%
CN(C)C(=O)[C@H](O)[C@H](Cc1ccccc1)NC(=O)c1cc2cc(Cl)ccc2[nH]1,"parasite growth, % of DMSO control",[2],6.18%
Cc1ccc(S(=O)(=O)NC(=O)NN2CC3CCCC3C2)cc1 (stereo unspecified),max response,[1],2.23% (inactive)
same,"parasite growth, % of DMSO control",[2],14%
CN(C)[C@@H](CCOc1cccc2ccccc12)c1ccccc1,"parasite growth, % of DMSO control",[2],18.8%
Cc1nccn1CC1CCc2c(c3ccccc3n2C)C1=O (stereo unspecified),max response,[1],-12.7% (inactive) and -3.64% (inactive)
same,"parasite growth, % of DMSO control",[2],89.8%
Clc1ccc2c(N3CCN(CCCN4CCN(c5ccnc6cc(Cl)ccc56)CC4)CC3)ccnc2c1,"parasite growth, % of DMSO control",[2],18.8% [at 9.64 µM]
CCOc1cc(CC(=O)N[C@@H](CC(C)C)c2ccccc2N2CCCCC2)ccc1C(=O)O,max response,[1],1.56% (inactive)
same,"parasite growth, % of DMSO control",[2],83.8%
CCC1=C(C)CN(C(=O)NCCc2ccc(S(=O)(=O)NC(=O)NC3CCC(C)CC3)cc2)C1=O (stereo unspecified),max response,[1],36.8% (inactive)
same,"parasite growth, % of DMSO control",[2],98.4%
C[C@H](Cn1cnc2c(N)ncnc21)OCP(=O)(O)O,"parasite growth, % of DMSO control",[2],171%
CCN(CC)CCOc1ccc(Cc2ccccc2)cc1,"parasite growth, % of DMSO control",[2],58.8%
